The chains are these.
B1: PhoQ; a variant is named by its letters at X, in order, P23837 (parent)
chain: MKKLLRLFFPLSLRVRFLLATAAVVLVLSLAYGMVALIGYSVSFDKTTFRLLRGESNLFYTLAKWENNKLHVELPENIDKQSPTMTLIYDENGQLLWAQRDVPWLMKMIQPDWLKSNGFHEIEADVNDTSLLLSGDHSIQQQLQEVREDDDDAEMTHSVAVNVYPATSRMPKLTIVVVDTIPVELKSSYMVWSWFIYVLSANLLLVIPLLWVAAWWSLRPIEALAKEVRELEEHNRELLNPATTRELTSLVRNLNRLLKSERERYDKYRTTLTDLTHSLKTPLXXLQXXLRSLRSEKMSVSDAEPVMLEQISRISQQIGYYLHRASMRGGTLLSRELHPVAPLLDNLTSALNKVYQRKGVNISLDISPEISFVGEQNDFVEVMGNVLDNACKYCLEFVEISARQTDEHLYIVVEDDGPGIPLSKREVIFDRGQRVDTLRPGQGVGLAVAREITEQYEGKIVAGESMLGGARMEVIFGRQHSAPKDE

Whole data set: some 140,000 sequences, median “enrichment ratio after two sorts for PhoP signalling” near 0, cut for the highest 2% near 11. The list comes from a sample in which the highest values are over-represented; it also holds similar and randomly drawn sequences.

The variants in this test derive from B1. As to the kind of experiment: enrichment ratio after two sorts for PhoP signalling (ratio (wild type AVST 3.29)); higher = more functional. The settings on record: with PhoP (E. coli).
As for WFHG, the enrichment ratio is no more than 0.25.

Take MFFV: the enrichment ratio is no more than 0.25.

On to SPGL, for which the enrichment ratio is no more than 0.25.

For VISE, the enrichment ratio was no more than 0.25.

For the variant FCRN, the enrichment ratio was no more than 0.25.

For the variant TIFI, the enrichment ratio was determined as 0.264.

On to TIQN, for which the enrichment ratio is 5.05.

As for TIYV, the enrichment ratio was 16.6.

TIKH: the enrichment ratio was no more than 0.25.

With TIDV, the enrichment ratio was no more than 0.25.

As for TITV, the enrichment ratio came out at 15.1.

Regarding TIQH, the enrichment ratio worked out at 12.6.

On to TIMV, for which the enrichment ratio was 1.5.

As to TIAN, the enrichment ratio came to 19.6.

Regarding TIWV, the enrichment ratio was no more than 0.25.

As to WITV, the enrichment ratio was no more than 0.25.

As to RIAN, the enrichment ratio was no more than 0.25.

On to PPYV, for which the enrichment ratio is no more than 0.25.

On to EETS, for which the enrichment ratio was no more than 0.25.

Consider VSPI, for which the enrichment ratio is no more than 0.25.

With TIVK, the enrichment ratio is no more than 0.25.

Regarding TIAA, the enrichment ratio came out at 12.

Consider TIGS, for which the enrichment ratio was determined as 15.

Consider TIFA, for which the enrichment ratio is no more than 0.25.

Take TIFC: the enrichment ratio was no more than 0.25.

Consider TIAD, for which the enrichment ratio was no more than 0.25.

For TITC, the enrichment ratio came to 12.2.

As for TINK, the enrichment ratio stood at 7.27.

On to TIFP, for which the enrichment ratio was no more than 0.25.

On to TIQQ, for which the enrichment ratio is 16.4.

Consider AIAA, for which the enrichment ratio was found to be 9.24.

Turning to TIQP, the enrichment ratio is no more than 0.25.

Consider AMHL, for which the enrichment ratio was no more than 0.25.

Take PQHY: the enrichment ratio was no more than 0.25.

As to EMES, the enrichment ratio is no more than 0.25.

As for LHSI, the enrichment ratio is no more than 0.25.

As to LTDV, the enrichment ratio was no more than 0.25.

Consider PMYR, for which the enrichment ratio is no more than 0.25.

For the variant LERK, the enrichment ratio is no more than 0.25.

In the case of TINH, the enrichment ratio was 34.4.

TIGR: the enrichment ratio turned out to be 5.97.

On to TIGD, for which the enrichment ratio was found to be 11.6.

Regarding TITH, the enrichment ratio was found to be 1.26.

For RIEH, the enrichment ratio was no more than 0.25.

On to TIMD, for which the enrichment ratio was no more than 0.25.

TINT: the enrichment ratio stood at 4.95.

Take TIQR: the enrichment ratio amounted to 16.

TITD: the enrichment ratio was no more than 0.25.

In the case of TIEH, the enrichment ratio came to 27.9.

For the variant WIQR, the enrichment ratio was no more than 0.25.

In the case of TIRI, the enrichment ratio was 2.01.

With FADQ, the enrichment ratio was no more than 0.25.

As to MASY, the enrichment ratio is no more than 0.25.

For the variant PWSE, the enrichment ratio is no more than 0.25.

As for ECDR, the enrichment ratio is no more than 0.25.

For AKEC, the enrichment ratio was no more than 0.25.

Take PVAT: the enrichment ratio is no more than 0.25.

Take TGSV: the enrichment ratio came out at 17.2.

RGSV: the enrichment ratio is no more than 0.25.

On to NISV, for which the enrichment ratio was determined as 3.96.

For MGSV, the enrichment ratio is 15.6.

For the variant GGSV, the enrichment ratio is 23.9.

For NGSV, the enrichment ratio was no more than 0.25.

For GNSV, the enrichment ratio came out at 8.29.

Turning to MGSK, the enrichment ratio is no more than 0.25.

Regarding GISV, the enrichment ratio was found to be 11.2.

Turning to YHSV, the enrichment ratio was no more than 0.25.

Take MGWR: the enrichment ratio was no more than 0.25.

In the case of GIMV, the enrichment ratio is 2.38.

Take YIFP: the enrichment ratio was no more than 0.25.

Consider IYDW, for which the enrichment ratio is no more than 0.25.

In the case of LKWY, the enrichment ratio is no more than 0.25.

With FTWQ, the enrichment ratio is no more than 0.25.

Regarding GEMI, the enrichment ratio turned out to be 84.

As to GEMD, the enrichment ratio is no more than 0.25.

In the case of GAMV, the enrichment ratio is no more than 0.25.

As to GANW, the enrichment ratio is no more than 0.25.

In the case of GEMS, the enrichment ratio came to 4.64.

For GAMI, the enrichment ratio amounted to 18.9.

For HTQK, the enrichment ratio is no more than 0.25.

Take QEKV: the enrichment ratio is no more than 0.25.

Consider MKDS, for which the enrichment ratio is no more than 0.25.

In the case of VMDC, the enrichment ratio was no more than 0.25.

For the variant HYLA, the enrichment ratio was no more than 0.25.

Turning to SGAT, the enrichment ratio was determined as 5.6.

For the variant TSAI, the enrichment ratio is 16.9.

Turning to SGKR, the enrichment ratio was no more than 0.25.

As for RGAI, the enrichment ratio was no more than 0.25.

Regarding SGAI, the enrichment ratio stood at 12.3.

With CFAI, the enrichment ratio was no more than 0.25.

Regarding NSAI, the enrichment ratio was found to be 0.375.

Consider NHAI, for which the enrichment ratio was no more than 0.25.

THAI: the enrichment ratio stood at 14.8.

On to KSAI, for which the enrichment ratio is no more than 0.25.

For the variant TGAI, the enrichment ratio is 12.3.

For the variant SHAI, the enrichment ratio is no more than 0.25.

Turning to HRPD, the enrichment ratio is no more than 0.25.

With FYDW, the enrichment ratio is no more than 0.25.

For TKHK, the enrichment ratio is no more than 0.25.

For the variant AFWS, the enrichment ratio was no more than 0.25.

With EVSQ, the enrichment ratio is no more than 0.25.

With SCCW, the enrichment ratio was determined as 5.25.

For the variant TARR, the enrichment ratio was 0.314.

With PTWW, the enrichment ratio is no more than 0.25.

Consider TDAI, for which the enrichment ratio came to 13.6.

For ADAI, the enrichment ratio turned out to be 4.82.

Regarding KDAI, the enrichment ratio was no more than 0.25.

For NQSC, the enrichment ratio is no more than 0.25.

In the case of TQTC, the enrichment ratio was 18.9.

In the case of TQSC, the enrichment ratio came out at 15.3.

For TQTA, the enrichment ratio worked out at 5.01.

On to TQTK, for which the enrichment ratio was no more than 0.25.

In the case of FQTM, the enrichment ratio is no more than 0.25.

TQTM: the enrichment ratio came out at 22.5.

With GQTM, the enrichment ratio was no more than 0.25.

With TQFC, the enrichment ratio worked out at 8.5.

Take FPER: the enrichment ratio was no more than 0.25.

Take LWDG: the enrichment ratio is no more than 0.25.

Take AEGV: the enrichment ratio is 17.5.

Regarding AHGV, the enrichment ratio is no more than 0.25.

As to AIGV, the enrichment ratio is no more than 0.25.

For the variant AEHV, the enrichment ratio is no more than 0.25.

As for AGGV, the enrichment ratio came out at 11.4.

Regarding AMGV, the enrichment ratio is no more than 0.25.

Turning to VYHA, the enrichment ratio is no more than 0.25.

Take ALVG: the enrichment ratio was determined as 1.71.

Take HEES: the enrichment ratio was no more than 0.25.

Take LAFL: the enrichment ratio turned out to be 2.72.

For AFDH, the enrichment ratio is no more than 0.25.

For ACGM, the enrichment ratio was no more than 0.25.

Turning to ACTI, the enrichment ratio amounted to 5.16.

Consider ALQN, for which the enrichment ratio was no more than 0.25.

With ALVN, the enrichment ratio worked out at 13.7.

Regarding ACVN, the enrichment ratio is 31.5.

For the variant ACNL, the enrichment ratio was no more than 0.25.

Take ACTM: the enrichment ratio was determined as 11.9.

As to ACWM, the enrichment ratio is no more than 0.25.

In the case of ALNL, the enrichment ratio is 1.07.

Take ACIM: the enrichment ratio was 30.7.

Take ACTC: the enrichment ratio was determined as 4.29.

Regarding ACPN, the enrichment ratio is no more than 0.25.

As to NDFR, the enrichment ratio amounted to 2.54.

For the variant FPHA, the enrichment ratio is no more than 0.25.

On to HDNY, for which the enrichment ratio was no more than 0.25.

Turning to QCKR, the enrichment ratio was no more than 0.25.

For LDKY, the enrichment ratio is no more than 0.25.

For the variant YWPF, the enrichment ratio is no more than 0.25.

As to DPVE, the enrichment ratio is no more than 0.25.

Consider NGRY, for which the enrichment ratio is no more than 0.25.

For YTVN, the enrichment ratio is no more than 0.25.

Regarding ATVN, the enrichment ratio was 19.4.

For the variant ACQN, the enrichment ratio was no more than 0.25.

ACAK: the enrichment ratio worked out at 0.412.

As for ACRM, the enrichment ratio is no more than 0.25.

Regarding ACAM, the enrichment ratio was 30.7.

With ACAE, the enrichment ratio worked out at 15.5.

Take ACAN: the enrichment ratio came to 15.5.
